Measurements as given in PubChem BioAssay AID1159580 (chemical genetic matrix, 2015).
“And” between values parts separate entries of the source, which are not always exact repeats. Equal entries are not always repeated. In all, about 5,500 compounds went through this assay and about 2,000 (36%) were called active. Another 18% or so got no clear call; they are omitted. Cut-off read from the data, not from the text of the source: active = normalized growth mostly below about 0.91 (no sharp cut-off); inconclusive = no clear call, values can overlap the other calls; inactive = mostly above about 0.92. Some of the results follow.

Experiment: chemical genetic growth profiling, strain panel (AID 1159580);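 note: tested at 20 µM; growth read once vehicle control cultures reached saturation at 30 °C; 1 = growth at the plate median or of vehicle wells; lower values mean less growth of the strain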
Details: S. cerevisiae deletion strains, growth OD

Measured: normalized growth

CN1CCC(=C2c3ccccc3Sc3ccccc32)CC1
active: locus YBR021W, strain FUR4, hits give low values 0.775 | locus YDR137W, strain rgp1, hits give low values 1.2 [resistant] | locus YGR252W, strain gcn5, hits give low values 0.765
inactive: locus YAL013W, strain DEP1, hits give low values 0.994 | locus YAL021C, strain ccr4, hits give low values 0.936 | locus YAL026C, strain drs2, hits give low values 0.994 | locus YAL030W, strain snc1, hits give low values 1.03 | locus YBL061C, strain skt5, hits give low values 1.04 | locus YBR009C, strain hhf1, hits give low values 1.06 | locus YBR023C, strain chs3, hits give low values 1.02 | locus YBR171W, strain sec66, hits give low values 1.04 | locus YBR229C, strain ROT2, hits give low values 0.998 | locus YBR231C, strain swc5, hits give low values 1.05 | locus YBR279W, strain paf1, hits give low values 1.02 | locus YCL011C, strain gbp2, hits give low values 1.04 | locus YCL016C, strain dcc1, hits give low values 1.03 | locus YCL029C, strain bik1, hits give low values 1.05 | locus YCL061C, strain MRC1, hits give low values 1.04 | locus YCL069W, strain vba3, hits give low values 1.02 | locus YCR088W, strain abp1, hits give low values 1.03 | locus YDL005C, strain med2, hits give low values 1.05 | locus YDL035C, strain GPR1, hits give low values 0.951 | locus YDL040C, strain nat1, hits give low values 1.01 | locus YDL074C, strain BRE1, hits give low values 0.986 | locus YDL101C, strain DUN1, hits give low values 1.03 | locus YDL134C, strain PPH21, hits give low values 1.01 | locus YDL185W, strain tfp1, hits give low values 1.01 | locus YDL192W, strain arf1, hits give low values 1.01 | locus YDR001C, strain nth1, hits give low values 1.02 | locus YDR069C, strain doa4, hits give low values 1.02 | locus YDR101C, strain arx1, hits give low values 1.01 | locus YDR150W, strain NUM1, hits give low values 1.01 | locus YDR159W, strain sac3, hits give low values 1.07 | locus YDR162C, strain NBP2, hits give low values 1.01 | locus YDR195W, strain ref2 1.11 | locus YDR297W, strain sur2, hits give low values 1.03 | locus YDR318W, strain mcm21, hits give low values 1.01 | locus YDR334W, strain swr1, hits give low values 1.03 | locus YDR335W, strain msn5, hits give low values 1.02 | locus YDR388W, hits give low values 0.955 | locus YDR392W, strain spt3, hits give low values 0.982 | locus YDR502C, strain sam2, hits give low values 0.995 | locus YEL003W, strain gim4, hits give low values 1.03 | locus YEL037C, strain rad23, hits give low values 1.02 | locus YEL061C, strain CIN8 (second series), hits give low values 1.02 | locus YEL061C, strain CIN8, hits give low values 1.01 | locus YER015W, strain faa2, hits give low values 1.01 | locus YER016W, strain bim1, hits give low values 1.03 | locus YER110C, hits give low values 1.01 | locus YER111C, strain swi4, hits give low values 1.03 | locus YER155C, strain BEM2 (second series), hits give low values 1.03 | locus YER155C, strain BEM2, hits give low values 1.01 | locus YER167W, strain BCK2, hits give low values 1.01 | locus YFR010W, strain ubp6, hits give low values 0.999 | locus YGL078C, strain dbp3, hits give low values 1.01 | locus YGL086W, strain mad1, hits give low values 0.99 | locus YGL167C, strain pmr1, hits give low values 1.03 | locus YGL173C, strain kem1, hits give low values 1.04 | locus YGL227W, strain vid30, hits give low values 1.03 | locus YGL240W, strain doc1, hits give low values 1.06 | locus YGL248W, strain PDE1, hits give low values 1 | locus YGL253W, strain hxk2, hits give low values 1.01 | locus YGR078C, strain PAC10, hits give low values 0.977 | locus YGR135W, strain pre9, hits give low values 0.934 | locus YGR229C, strain SMI1, hits give low values 0.839 | locus YHR013C, strain ard1, hits give low values 0.934 | locus YHR027C, strain rpn1, hits give low values 1.02 | locus YHR030C, strain SLT2, hits give low values 1.01 and 0.969 | locus YHR079C, strain IRE1 (second series), hits give low values 1.02 | locus YHR079C, strain IRE1, hits give low values 0.986 | locus YHR094C, strain hxt1, hits give low values 1.01 | locus YHR129C, strain ARP1, hits give low values 1.01 | locus YHR142W, strain chs7, hits give low values 0.98 | locus YHR200W, strain rpn10, hits give low values 1.01 | locus YIL066C, strain RNR3, hits give low values 1.01 | locus YIL073C, strain SPO22, hits give low values 1.01 | locus YIL125W, strain kgd1, hits give low values 1 | locus YIR030C, strain dcg1, hits give low values 1.02 | locus YJL092W, strain hpr5, hits give low values 1.02 | locus YJL095W, strain BCK1 (second series), hits give low values 1.02 | locus YJL095W, strain BCK1, hits give low values 0.974 and 0.973 | locus YJL115W, strain asf1, hits give low values 1.02 | locus YJL129C, strain trk1, hits give low values 1.07 | locus YJL134W, strain LCB3, hits give low values 0.994 | locus YJL154C, strain vps35, hits give low values 1.01 | locus YJL164C, strain tpk1, hits give low values 1.02 | locus YJL166W, strain qcr8, hits give low values 1.03 | locus YJL168C, strain set2, hits give low values 1.01 | locus YJL187C, strain SWE1 (second series), hits give low values 1.02 | locus YJL187C, strain SWE1, hits give low values 1.02 | locus YJR043C, strain POL32, hits give low values 1.07 | locus YJR066W, strain TOR1, hits give low values 0.956
